Results: PubChem BioAssay AID1044 (The Scripps Research Institute Molecular Screening Center, 2008)
Screen size: about 16,000 compounds; about 240 (1.5%) were called active. Cut-off read from the data, not from the text of the source: active = activation above about 80%; inactive = the rest. The sample as a whole holds a higher share of actives than the screen did.

Biological target: Sphingosine 1-phosphate receptor 1 (Homo sapiens) (UniProt P21453)
Experiment: activates the human S1P1 receptor (AID 1044)
Conditions: S1P1 agonist cell-based reporter assay; at 4.5 µM; stronger effect = higher value

Chain of Sphingosine 1-phosphate receptor 1 (Homo sapiens) (P21453 whole entry, looked up): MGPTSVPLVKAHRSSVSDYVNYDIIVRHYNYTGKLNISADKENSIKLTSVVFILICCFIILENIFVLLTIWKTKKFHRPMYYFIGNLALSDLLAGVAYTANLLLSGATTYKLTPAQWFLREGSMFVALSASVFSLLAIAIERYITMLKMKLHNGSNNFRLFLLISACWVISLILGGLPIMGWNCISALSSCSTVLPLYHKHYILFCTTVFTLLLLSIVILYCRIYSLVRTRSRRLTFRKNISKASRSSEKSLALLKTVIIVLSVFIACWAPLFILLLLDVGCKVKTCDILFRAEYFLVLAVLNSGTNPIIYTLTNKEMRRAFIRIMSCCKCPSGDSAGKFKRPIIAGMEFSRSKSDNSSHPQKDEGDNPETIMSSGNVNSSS

activation, inactive:
S=C(Nc1cccnc1)N1CCCN(Cc2ccc(Cl)cc2Cl)CC1 14.2%
Cn1c(=O)c(C#N)cn(-c2ccccc2)c1=O -15.9%
CN(NC(=O)c1ccc(Cl)s1)c1cnn(-c2cc(Cl)cc(Cl)c2)c(=O)c1Cl 7.36%
CCOC(=O)C(NC(=O)c1ccco1)(Nc1cc(C)ccn1)C(F)(F)F (stereo not given) -12.4%
Cc1onc(-c2ccccc2)c1CNS(=O)(=O)c1ccc2c(c1)OCCN2C -10.4%
CC1(C)CC(=O)C(N=Nc2c(F)cccc2F)=C(O)C1 7.55%
O=C(O)c1ccccc1Nc1ccccc1F 2.49%
O=C(c1cnn(-c2ccc(Cl)cc2)n1)c1cccs1 3.48%
Cc1ccc(Sc2cc(C)c(C)cc2N)c(C)c1 10.7%
O=c1c2c(nc3nc[nH]n13)CCC2 1.21%
CCOC(=O)NN(C(=O)OCC)c1c(C)c(C)c(C)c(C)c1C 6.8%
Cn1cccc1CNC(=O)c1cc(F)cc2c1OCOC2 21.1%
O=C(NCc1ccc(F)cc1F)c1cc(C(F)(F)F)cc(C(F)(F)F)c1 -5.72%
Fc1ccc(Oc2nc(Oc3ccc(F)cc3)nc(N3CCSCC3)n2)cc1 -33.1%
NC(=O)c1sccc1Br -10.4%
O=C1/C(=C/c2ccc3c(c2)OCO3)CCC/C1=C\c1ccc2c(c1)OCO2 11.5%
Cc1ccc(NC(=O)c2ccccc2NC(=O)c2ccccc2)cc1 -30.9%
O=C(Nc1ccccc1)O/N=C1/CCCc2occc21 -2.45%
COC(=O)C1=C(c2ccccc2)C(c2ccccc2)=C(C(=O)OC)C1=O 6.63%
Cc1cc(CNC(=O)c2cc(C)n(C)n2)no1 0.51%
CCOC(=O)c1c(NC(=S)Nc2ccccc2)sc2c1CCN(C)C2 -17.2%
CC1(C)c2ccccc2-n2c1cc(O)c(-c1ccccc1)c2=O -11.7%
NS(=O)(=O)c1ccc(Oc2c(Cl)cccc2[N+](=O)[O-])cc1 -8.03%
CCOC(=O)c1c(C)csc1NC(=O)CC(=O)C(F)(F)F 12.6%
COc1ccc2c(c1)CCCC2=Nc1ccccc1C(F)(F)F 76.9%
OC(CN1CCN(c2ccc(C(F)(F)F)cn2)CC1)c1ccc2c(c1)OCCO2 (stereo not given) 4.19%
Cc1cc(CNCC(O)C(F)(F)F)no1 (stereo not given) -6.99%
Cc1oc(-c2ccc(Cl)cc2)cc1C(=O)N1CCN(Cc2ccccc2)CC1 -6.1%
Nc1[nH]c(=O)nc2nc[nH]c12 -5.12%
Cc1cc(C(F)(F)F)nc2c(-c3noc(-c4ccccc4)n3)cnn12 23.9%
O/N=C(\c1ccccc1)c1ccccn1 -7.69%
CCOC(=O)C(NC(=O)Nc1ccccc1)(Nc1ccccc1OC)C(F)(F)F (stereo not given) 5.29%
Cc1c(-c2cnc(NC(=O)c3ccccc3)s2)sc2ccc(Cl)cc12 7.33%
COc1cc(-c2n[nH]c(=S)n2Cc2ccccc2)cc(OC)c1OC -18.1%
CN(C)/C=N/NC(=O)c1nc(-c2cccc(-n3cccc3)c2)no1 -6.62%
COc1ccc(NC(=S)Nc2ccc(OC)cc2)cc1 2.11%
N#Cc1ccc(OS(=O)(=O)c2cc(C(F)(F)F)cc(C(F)(F)F)c2)cc1 0.18%
COC(=O)C(C#N)c1ccc(C(F)(F)F)cc1[N+](=O)[O-] (stereo not given) 14.5%
N/C(=N\O)c1ccc2nonc2c1 23.9%
N#CCCSc1sc(=S)sc1SCCC#N 2.11%
O=C(c1ccc(F)cc1)C1CCN(Cc2cn[nH]c2-c2ccccc2)CC1 -8.25%
O=C1COCC(=O)N1c1ccc2c(c1)OCO2 -5.13%
OC(COc1ccc(F)cc1)(c1ccccc1)c1ccccc1 -25.6%
Cc1[nH]ncc1S(=O)(=O)c1ccc(Cl)cc1 2.45%
CSc1nc(N)n(-c2ccccc2)n1 5.77%
O=C1OC2(CCCCC2)OC1c1ccccc1 (stereo not given) -9.78%
O=C(Nc1ccc(F)cc1OC(F)(F)F)N1CCC(O)CC1 -2.84%
Cc1cc(C2=CSC3=NCCN23)ccc1Cl 8.4%
CC(C)NC(=O)NNc1c(Cl)cncc1Cl 8.17%
S=C(NNC(=S)NC1CC2C=CC1C2)NC1CC2C=CC1C2 (stereo not given) -6.61%
COc1cccc2cc(C(=O)O)oc12 -0.93%
Clc1ccc(-c2csc(-c3cnccn3)n2)s1 1.06%
O=S(=O)(O)Oc1c[nH]c2ccccc12 -5.88%
Cc1nc(-c2cccnc2)nc(N2CCCN(Cc3ccc(F)cc3)CC2)c1Cl -19.4%
CC(C)(C)C(=O)Nc1c(Br)c(C2CC2)nn1-c1ccccc1 4.11%
O=C(NC1Cc2ccccc2C1)c1nnc(-c2ccccc2)o1 62.1%
COc1cccc(NC(=S)N(CCC#N)C2CCCCC2)c1 -17.6%
COC(OC)c1ccc(C#N)c(SCC(=O)Nc2ccc(C(F)(F)F)cc2)n1 -16.6%
CCc1cccc(C)c1N(C(C)=O)C1=NCCC(=O)S1 -5.03%
O=[N+]([O-])c1cc(C(F)(F)F)ccc1OCCO 8.3%
O=c1cc(-c2ccccc2)cc(-c2ccccc2)o1 -7.4%
CSC(C)C(=O)/C=C/N(C)C (stereo not given) -15.9%
COc1ccc(NC(NC(=O)c2ccc(OC)cc2)(C(F)(F)F)C(F)(F)F)cc1 4.17%
O=C(Nc1cc2ccccc2s1)N1CCN(Cc2c(F)cccc2Cl)CC1 8.18%
CCOC(=O)Cc1csc(NC(NC(=O)OCC)(C(F)(F)F)C(F)(F)F)n1 -11.5%
NNC(=O)COc1ccc(C2SCCS2)cc1 -2.77%
O=C1c2ccc3c4c(ccc(c24)C(=O)N1c1ccccc1)C(=O)N(c1ccccc1)C3=O -6.17%
CCOc1ccc(NC(=S)N2CCC(c3ccccc3OC)CC2)cc1 -5.17%
CCOC(=O)NC(=O)/C(=C/NC(C)C)C(=O)OCC 22.7%
CC(C)c1ccc(NNS(=O)(=O)c2ccc(Cl)c(Cl)c2)cc1 -3.29%
CCCCCCCCc1ccc(C(=O)O)cc1 19.6%
N#Cc1sccc1Br -1.57%
CO/N=C(/C)c1ccc2c(c1)CCO2 -16.7%
OC(CNCCNc1nccc(C(F)(F)F)n1)COc1ccc(Cl)c(Cl)c1 (stereo not given) 15.7%
Cn1nc(-c2ccccc2)cc1N -14.4%
N/C(=N\OS(=O)(=O)c1ccc(C(F)(F)F)cc1)C1CSCCS1 (stereo not given) 6.24%
COC(=O)c1ccsc1NC(C)=O -7.53%
c1ccc2sc(-c3csc(-c4ccc5c(c4)OCCO5)n3)nc2c1 7.46%
CN(C)c1ccc(C=Nc2ccc(S(N)(=O)=O)cc2)cc1 -3.85%
Cc1oc(-c2ccc(Cl)cc2)cc1C(=O)N1CCOCC1 6.2%
CCCCNC(=O)OCCSCCS(=O)(=O)c1ccc(Cl)cc1 -12.4%
Cc1cc2nc(C)c(C)nc2cc1C -24.7%
O=C(O)c1nccnc1C(=O)O -16.2%
COC(=O)c1sccc1NC(=S)Nc1ccc(C)cc1 -27.1%
CC(C)N(C(=O)c1ccc(-c2ccccc2F)cc1)C(C)C 5.33%
CO/N=C1\C(=O)N(C)c2ccccc21 -2.23%
CCCCCCNC(=O)NCCCCCC -9.06%
CCOC(=O)C/C(N)=C(\C#N)C(=O)OCC -0.14%
N#Cc1ccc(N2CCSCC2)cc1[N+](=O)[O-] -27.1%
O=C1CSC(=S)N1c1ccc(N2CCCCCC2)c(N2C(=O)CSC2=S)c1 0.84%
COc1cc(NC(=O)COc2cc(Cl)c(Cl)cc2Cl)cc(OC)c1OC 22.5%
N/C(=N\OC(=O)Nc1ccccc1)c1ccc(Oc2c(Cl)cncc2Cl)cc1 13.7%
O=C(Nc1ccc(OCc2ccccc2)cc1)OCC1CN(Cc2ccccc2)CCO1 (stereo not given) 43.9%
COC(=O)c1c(C(=O)OC)c2n(c1C)CCS2 10.2%
O=C(O)CC(CC(=O)O)c1ccc(C(F)(F)F)cc1 0.91%
O=C(Nc1ccc(Cl)cc1)c1csc(COc2ccc3nonc3c2)n1 -33.9%
COC(=O)c1cc(OC)c(OC)cc1NC(=O)c1ccccc1C(=O)O 14.4%
O=C(O)CSC(SCC(=O)O)c1ccc2c(c1)OCO2 -4.07%

activation, active:
O=C(NNC(=S)Nc1ccccc1Cl)c1ccc(OC(F)(F)F)cc1 91.2%
Clc1ccc(CO/N=C/c2nc3ccccc3s2)cc1 87%
O=C(CNC(=O)c1ccccc1F)c1ccc(Br)cc1 84.7%
Cc1ccc(NC(C(=O)O)c2ccccc2)cc1 (stereo not given) 81.5%
COc1cccc(NC(=S)NNC(=S)NC2CC3CCC2C3)c1 (stereo not given) 97.7%
COC(=O)CCN1CCc2cc(N=Nc3ccc(C(F)(F)F)cc3)ccc21 99.2%
CC(C)(C)OC(=O)n1ccc2cc(Br)ccc21 111%
